Source: PubChem BioAssay
In the library only some 2.3% were active in any assay of this set; here they are far more common.
PDI turbidity – blocks human protein disulfide isomerase activity; P07237; PDI insulin aggregation turbidity, A650, 90 min; inhibition, % at 10 µM; hit rate 0.052% among 350,000;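 active = mean inhibition across replicates of 30% or more, whatever share of single replicates reach that level; inconclusive = mean inhibition below 30% while every single replicate reaches 30%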
Target sequence (P07237 whole entry, looked up): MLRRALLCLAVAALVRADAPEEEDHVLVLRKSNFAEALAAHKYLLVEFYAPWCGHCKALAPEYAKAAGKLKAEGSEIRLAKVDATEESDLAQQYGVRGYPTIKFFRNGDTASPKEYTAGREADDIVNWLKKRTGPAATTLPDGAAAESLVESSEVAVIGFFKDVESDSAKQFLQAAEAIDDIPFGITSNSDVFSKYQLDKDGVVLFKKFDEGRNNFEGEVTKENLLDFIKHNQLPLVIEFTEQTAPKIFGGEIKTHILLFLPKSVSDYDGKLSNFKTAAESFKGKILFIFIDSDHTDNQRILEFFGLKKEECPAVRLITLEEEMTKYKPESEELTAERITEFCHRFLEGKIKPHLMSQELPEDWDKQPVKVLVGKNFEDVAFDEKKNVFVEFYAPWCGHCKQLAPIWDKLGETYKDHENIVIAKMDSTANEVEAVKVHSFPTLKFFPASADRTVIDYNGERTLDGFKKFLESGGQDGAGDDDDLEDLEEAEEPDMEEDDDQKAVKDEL
SIRT5 block – sirtuin-5 (human) deacylase inhibition; Purified SirT5, succinyl-peptide AMC, trypsin-coupled fluorescence; AID 652115; hit rate 1.1% among 330,000; inhibition, % at 15 µM; Q9NXA8; in the data active = inhibition above about 15%; inconclusive = no clear call, values can overlap the other calls
DENV2 CPE – protects cells from dengue virus 2 cytopathic effect; hit rate 1.7% among 350,000; AID 651640; CPE inhibition, % at 9.99 µM; DENV2-infected cells, cytopathic effect rescue, plate reader; in the data active = CPE inhibition above about 20%, passing the limit was not always enough; inconclusive = no clear call, values can overlap the other calls; tested in BHK-21 cells;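 note: 0% = median of neutral control wells and 100% = median of positive control wells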
Rtt109 Vps75 – C. albicans Rtt109 histone acetyltransferase inhibition | inhibition, % at 34.9 µM | AID 540336 | purified Rtt109/Vps75, ThioGlo CoA-SH fluorescence, 4 h | Q5AAJ8 | hit rate 0.16% among 330,000;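 active = inhibition of at least 50% in every replicate; inconclusive = best replicate reaches 50% inhibition but some replicates fall short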
ERp5 block – inhibitors of human ERp5; Q15084; hit rate 0.05% among 350,000; ERp5 insulin aggregation, absorbance 650 nm, 90 min; inhibition, % at 9.99 µM;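 active = mean replicate inhibition above about 25%, with every replicate also reaching it, limit read from the data, passing the limit was not always enough; inconclusive = only one of those two criteria met; inactive = neither criterion met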
The depositor's hits bear a star; ? = inconclusive; / = not tested or not shown; ! = a repeat was not active.

SMILES	PDI turbidity	SIRT5 block	DENV2 CPE	Rtt109 Vps75	ERp5 block
CCC(=O)Nc1ccc2c(c1)C(=O)N(C)C[C@H](OC)[C@@H](C)CN(C(=O)C1CC1)[C@H](C)CO2	/	-10	15	/	-3
COCC(=O)N1CCCCN2[C@H](CO)[C@@H](c3ccc(C#Cc4cccnc4)cc3)[C@H]2C1	/	0	32*	/	-1
CCOC(=O)N1CCN(CCC(=O)Nc2ccc(C)c(Br)c2)CC1	18	/	/	6	/
C[C@H]1CN([C@@H](C)CO)C(=O)c2cc(NC(=O)Nc3ccccc3)ccc2O[C@@H]1CN(C)C(=O)Nc1ccc(C(F)(F)F)cc1	/	6	22*	/	-4
CC(=O)N(C)c1ccc(NC(=O)COc2ccc(Br)cc2C)cc1	-10	3	3	7	?
Cc1ccc(S(=O)(=O)N(C)C[C@@H]2OCCCC[C@H](C)Oc3ccc(NC(=O)NC4CCCCC4)cc3C(=O)N([C@H](C)CO)C[C@H]2C)cc1	/	16*	1	/	2
O=S(=O)(c1ccccc1F)N1CC[C@@H]2[C@@H](CO)Nc3ccc(-c4cccc(F)c4)cc3[C@@H]21	/	6	-19	/	3
O=C(O)c1cccc2cccc(-c3c4ccc(=O)c(O)c-4oc4c(O)c(O)ccc34)c12	25	37*	6	7	4
OC(c1ccccc1)C(NCc1ccccc1)c1ccccc1 (configuration not stated)	-55	-2	21*	/	-4
O=C(Nc1ccccc1N1CCOCC1)c1cccc(S(=O)(=O)Nc2ccccc2F)c1	4	-3	0	4	2
O=C(Nc1ccccc1)C1=C[C@H](C2CC2)C[C@H](OCCCCO)O1	-4	0	24*!	0	0
CC(=O)Nc1ccc2c(c1)CCc1ccccc1-2	-9	0	-5	-6	3
COCCNC(=O)C1(C)CCN(C(=O)c2cc(C(C)(C)C)nn2C)C1 (configuration not stated)	-35	/	38*	/	6
CO[C@H]1CN(C)C(=O)c2ccc(NC(=O)Nc3ccccc3F)cc2OC[C@H](C)N(C(C)=O)C[C@@H]1C	/	-1	0	/	-3
COc1ccc(NC(=O)Nc2ccc3c(c2)C(=O)N([C@H](C)CO)C[C@@H](C)[C@@H](CN(C)C(=O)Cc2ccccc2)OCCCC[C@H](C)O3)cc1	/	-1	-11	/	0
COc1ccc([C@H]2/C=C\CN(C(=O)CC(C)(C)C)[C@@H](C)C(=O)N2Cc2ccc(F)cc2)cc1	2	/	-9	2	-4
C[C@H](CO)N1C[C@H](C)[C@@H](CN(C)Cc2ccc(C(F)(F)F)cc2)Oc2c(NC(=O)c3nc4ccccc4s3)cccc2C1=O	/	16*	14	/	-1
O=C(C[C@@H]1C=C[C@@H](NC(=O)C2CCC2)[C@H](CO)O1)NC1CCCCC1	/	-1	-1	/	0
CNC[C@H]1Oc2ccc(NC(=O)c3ccncc3)cc2CC(=O)N([C@@H](C)CO)C[C@@H]1C	/	3	-4	/	1
COc1ccc2c3c([nH]c2c1)[C@@H](CO)N(Cc1nccs1)CC31CN(C(=O)C2CCCC2)C1	/	4	29*	/	80*
COc1ccc(CNC(=O)C[C@@H]2CC[C@@H]3[C@H](COc4ccc(NC(C)=O)cc4C(=O)N3C)O2)cc1	/	-4	-2	/	1
O=C(C[C@H]1CC[C@@H]2[C@H](COC[C@H](O)CN2C(=O)c2ccc3c(c2)OCO3)O1)NC1Cc2ccccc2C1	/	-1	24*	/	-1
O=C(C[C@@H]1C=C[C@H](NC(=O)Cc2ccccn2)[C@H](CO)O1)NCCCN1CCOCC1	/	7	33*	/	1
COc1ccc(S(=O)(=O)Nc2ccc3c(c2)C(=O)N([C@H](C)CO)C[C@H](C)[C@H](CN(C)C(=O)Nc2ccc4c(c2)OCO4)OCCCC[C@H](C)O3)cc1	/	17*	-2	/	-3
CNC[C@H]1Oc2ccc(NC(=O)Nc3ccc(OC)cc3)cc2CC(=O)N([C@@H](C)CO)C[C@@H]1C	/	3	-3	/	2
CSc1nc(SCC(=O)O)c2sc3nc(-c4ccccc4)c4c(c3c2n1)CCC4	53*	19*	4	-2	3
C[C@H](CO)N1C[C@H](C)[C@H](CN(C)Cc2ccc(-c3ccccc3)cc2)Oc2ccc(NC(=O)Nc3cccc4ccccc34)cc2C1=O	/	2	25*	/	2
